Data reported in PubChem BioAssay (NCI).
Where “and” joins values, the source holds several entries; their conditions need not be identical. Identical values can stand only once. Compounds without any hit were thinned out: in the full panel of roughly 83,000, 20% have a hit.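 Negative percent growth values reflect cell death: -40 means 40% of the cells present at the start died, and -100 means all died.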 Unmarked numbers belong to inactive results. Calls of active or inactive are those of the source. Rule for the calls: active = growth percent below 10; inactive = the rest.

Test system: HL-60(TB) leukemia
Test: NCI-60 one-dose screen, 48 h (100 = growth as untreated, 0 = no growth, -100 = all killed)
Conditions: 10 µM unless noted

With `Cc1cccc2c3c(sc12)C(c1ccc(Cl)cc1)C(C#N)=C(/N=C/c1ccc(Cl)cc1)O3` (stereo unspecified) the growth was -22% (active).

`C=C(C)[C@@H]1CC[C@]2(C(=O)O)CC[C@]3(C)[C@H](CC[C@@H]4[C@@]5(C)C[C@@H](Cc6cn(CCO[C@@H]7O[C@H](COC(C)=O)[C@H](OC(C)=O)[C@H](OC(C)=O)[C@H]7OC(C)=O)nn6)[C@H](O)C(C)(C)[C@@H]5CC[C@]43C)[C@@H]12` showed a growth of 37.9%.

In the case of `C=C1C(=O)O[C@H]2[C@H]1CC/C(COC(=O)OC/C1=C/CC[C@@]3(C)O[C@H]3[C@H]3OC(=O)[C@@H](CN(C)C)[C@@H]3CC1)=C\CC[C@@]1(C)O[C@@H]21`, the growth was -43% (active).

`OB(O)c1ccccc1` was tested, and the growth was 98.1%.

For `CCOc1ccccc1/C=N\N=C(\N)N/N=C/c1ccccc1OCC`, the growth was -7.32% (active).

`O=C1C(Cl)=C(NCc2ccco2)C(=O)c2ccccc21` showed a growth of 85%.

Work on `Cc1ccccc1N=C(c1ccccc1)C1C(=O)c2ccccc2C1=O` yielded a growth of 78.5%.

`COc1ccc(-c2nnc(-c3ccc4c(c3)nc(-c3ccncc3)n4C3CCCCC3)o2)cc1` gave a growth of 46.1%.

`COc1ccc(-c2nc(SCC(C)C)nc(N/N=C\c3ccc(F)cc3)c2C#N)cc1` gave a growth of 83.4%.

With `CCN1CCN(CCNc2nccc(-c3c(-c4cccc(O)c4)nc4sccn34)n2)S1(=O)=O` the growth was 64% and 91.9%.

Compound `COc1cccc(C(=O)NNc2nc(N3CCOCC3)nc(N3CCN(C(c4ccccc4)c4ccccc4)CC3)n2)c1` has a growth of 76.4%.
